Experimental data published in PubChem BioAssay AID651820 (National Center for Advancing Translational Sciences (NCATS), 2012).
In all, about 340,000 compounds went through this assay and about 12,000 (3.5%) were called active. Where a call stands in place of a potency, no number is given. Another 18% or so got no clear call; they are omitted. This is one part of a sample in which actives are shown more often than they occur. Calls come from the whole dose curve; as a rule, active = well fitted inhibition curve with a large enough effect; inconclusive = small, poorly fitted or top-dose-only effect, or another doubt; inactive = no such curve, though single readings can be large or run the other way.
Potency is the fitted concentration of half-maximal effect.

Experiment: qHTS Assay for Inhibitors of Hepatitis C Virus (HCV)
Conditions: Huh7.5.1 HCVcc-Cre infection, luciferase reporter, 44 h; series mostly up to 41.8 µM
Outline: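 Luciferase read-out (15 sec integration) after a 15 min room-temperature substrate step quantifies HCVcc-Cre infection. Cells, 1,000 per well, had compound added 4 h post-plating, then virus at ~0.5 moi, and were cultured 44 h.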
In the case of `CC[C@]12c3[nH]c4ccc(OC)cc4c3CCN1C(=O)C(CC(=O)NCCN1CCOCC1)C[C@@H]2C(=O)N1CCN(C(=O)C2CC2)CC1` (stereo not given in full), the Potency is reported as “inactive”. With `O=C(NCCCN1CCOCC1)c1cc(-c2cccc(O)c2)on1` the Potency was “inactive”. For `CC(=O)Nc1ccc(S(=O)(=O)NCC(=O)OCC(=O)c2ccc[nH]2)cc1`, the Potency was “inactive”. In the case of `COc1ccc2nc(N3C(=O)C(O)=C(C(=O)c4ccco4)C3c3ccco3)sc2c1` (stereo not given), the Potency is reported as “inactive”. In the case of `CCOc1ccc(C(CC(=O)O)NC(=O)C23CC4CC(CC(C4)C2)C3)cc1OC` (stereo not given), the Potency is reported as “inactive”. In the case of `O=C(Nc1ccc2sc3ccccc3c(=O)c2c1)c1ccccc1Cl`, the Potency is reported as 3.55 µM (active). For `CN(CC(=O)NCCc1ccc(S(N)(=O)=O)cc1)CC(=O)Nc1ccc(F)c(F)c1F`, the Potency was “inactive”. In the case of `Oc1[nH]c2ccccc2c1N=Nc1c(F)c(F)c(F)c(F)c1F`, the Potency is reported as “inactive”. For `N=c1n(Cc2ccc(Cl)cc2)c2ccccc2n1CC(O)c1ccco1` (stereo not given), the Potency was 11.2 µM (active). In the case of `Cc1cccc(NC(=O)Cn2c(=O)n(Cc3ccccc3)c(=O)c3c(C)c(C)sc32)c1`, the Potency is reported as 10 µM (active). In the case of `CCOc1c2ccc(C(=O)NC3CCCc4ccccc43)cc2nn1CC` (stereo not given), the Potency is reported as 3.55 µM (active). For `CC(C)c1ccc(NC(=S)NNc2ccc(Cl)c(C(=O)O)c2)cc1`, the Potency was “inactive”. In the case of `O=C(COC(=O)c1ccc(O)cc1O)NC(=O)c1ccccc1`, the Potency is reported as “inactive”. For `CC(C)CN(C(=O)COC(=O)c1ccc(Cl)c(N)c1)c1c(N)n(Cc2ccccc2)c(=O)[nH]c1=O`, the Potency was “inactive”. With `CCc1noc(C)c1C(=O)N1CCCSC1=Nc1ccccc1OC` the activity change, negative = inhibition was 9.92% [at 8.37 µM] (inactive). In the case of `COc1ccc2oc(C(=O)N(CC(C)C)C3CCS(=O)(=O)C3)c(C)c2c1` (stereo not given), the Potency is reported as “inactive”. In the case of `CC(=O)N1c2ccc(S(=O)(=O)N3CCCC(C(=O)NCc4ccc(Cl)cc4)C3)cc2CC1C` (stereo not given), the Potency is reported as 5.62 µM (active). With `Cn1c(/C(C#N)=C2/CCCCCN2)nc2ccccc21` the Potency was “inactive”. With `CCCCNC(=O)Cn1nc(C)c(S(=O)(=O)N2CCOCC2)c1C` the Potency was “inactive”. With `S=c1nc2ccccc2c2nc(-c3cccnc3)[nH]n12` the Potency was “inactive”. In the case of `CN1CCN(c2ccc([N+](=O)[O-])c(Sc3nc4ccccc4[nH]3)c2)CC1`, the Potency is reported as “inactive”. With `CCS(=O)(=O)NCCc1ccc(OC)c(OC)c1` the Potency was “inactive”. For `COc1cc(OC)cc(C(=O)NNC(=O)Cc2cccs2)c1`, the Potency was “inactive”. For `COCC(C)n1c(SCC(=O)NC2CCCCC2C)nc2ccccc2c1=O` (stereo not given), the Potency was “inactive”. With `Cc1nn(Cc2ccccc2)c(C)c1C(=O)N1CCN(CC(=O)Nc2ccccc2Cl)CC1` the Potency was “inactive”. For `CCOc1ncccc1C(=O)Nc1ccc(S(=O)(=O)Nc2nc(C)cc(C)n2)cc1`, the Potency was “inactive”. With `CCOC(=O)c1c(C)[nH]c(C)c1S(=O)(=O)N(C)CC(=O)Nc1ccccc1C` the Potency was “inactive”. In the case of `O=[N+]([O-])c1ccc(N2CCSCC2)cc1O`, the Potency is reported as “inactive”. For `Cc1ccc(N(Cc2cc(=O)[nH]c3ccccc23)C(=O)CCl)cc1`, the Potency was 11.2 µM (active). With `COc1ccc(-c2cc(C(=O)Nc3ccccc3O)c3ccccc3n2)cc1` the Potency was “inactive”. In the case of `CCOc1ccc(S(=O)(=O)NCCC(=O)NCC(C)(C)N2CCOCC2)cc1`, the Potency is reported as “inactive”. In the case of `Cc1ccccc1-n1nc(C)c2cc(C(=O)NC3CC3)sc21`, the Potency is reported as “inactive”. With `CCc1ccc(C(=O)N2CCN(S(=O)(=O)c3sc(C(=O)O)c(C)c3C(=O)O)CC2)cc1` the Potency was “inactive”. In the case of `Cc1cccn2c(=O)c3cc(C(=O)NCC4CCCO4)c(=N)n(Cc4ccc(F)cc4)c3nc12` (stereo not given), the Potency is reported as 5.62 µM (active). For `CCOc1ccc(-c2cc(C)[n+](CCN(CC)CC)c(-c3ccc(OCC)cc3)c2)cc1`, the Potency was 11.2 µM (active). In the case of `CCOc1ccc(Br)cc1CSC(=N)N`, the Potency is reported as 11.2 µM (active). For `CCOc1ccc(NC(=O)NNC(=O)c2ccc(Cl)cc2Cl)cc1`, the Potency was “inactive”. In the case of `CCN(CC(=O)Nc1c(F)cccc1F)C(=O)Cc1cccs1`, the Potency is reported as “inactive”. For `COc1cc(Br)c(-c2sc(Nc3ccccc3)n[n+]2-c2ccccc2)cc1OC`, the Potency was “inactive”. With `Cc1ccc(Nc2nnc(SCc3ccccc3)s2)cc1` the Potency was “inactive”. With `CCCSc1nc2sc3c(c2c(=O)n1-c1ccc(OC)cc1)CCN(C)C3` the Potency was 11.2 µM (active). In the case of `O=C(NCc1ccccc1)c1ccc(S(=O)(=O)Nc2cccc(C(F)(F)F)c2)cc1`, the Potency is reported as “inactive”. With `C=CC[n+]1c(-c2ccc(C)cc2)csc1NNC(=O)Nc1ccccc1` the Potency was 5.62 µM (active). In the case of `N#C/C(=C1/CCCN1)c1ccccn1`, the Potency is reported as “inactive”. With `Cc1cccc(C(=O)NCc2nnc(SC(C)C(=O)Nc3nnc(C)s3)n2C)c1` (stereo not given) the Potency was “inactive”. In the case of `CCOc1ccc(NC(=O)CSc2nncn2C)cc1`, the Potency is reported as “inactive”. For `CCc1nc(NCCO)c(C#N)c2c1CCCC2`, the Potency was “inactive”. In the case of `Cc1ccc(CN2CC(C(=O)N3CCN(S(=O)(=O)c4ccccc4)CC3)CC2=O)cc1` (stereo not given), the Potency is reported as “inactive”. With `CC(C)(C)c1ccc(OC2=CS(=O)(=O)c3ccccc32)cc1` the Potency was “inactive”. In the case of `CCN(CC)c1ccc(/C=N/NC(=O)CNC(=O)c2cccnc2)cc1`, the Potency is reported as “inactive”. With `Clc1ccc(N/N=C/c2cccs2)nn1` the Potency was “inactive”. In the case of `CCc1cccc(C)c1NS(=O)(=O)c1cc(Br)cnc1N`, the Potency is reported as 11.2 µM (active). With `CCCNc1ncnc2sc(C)c(C)c12` the Potency was 8.91 µM (active). In the case of `CC(=O)Nc1ccc(NC(=O)C2CCCN(S(=O)(=O)c3ccc(Cl)cc3)C2)cc1` (stereo not given), the Potency is reported as “inactive”. With `CCC1CCCCN1CCCNC(=O)C1CCC(Cn2c(=O)[nH]c3ccccc3c2=O)CC1` (stereo not given) the Potency was “inactive”. With `COC1=CC(=O)OC(C)(c2ccccc2)C1` (stereo not given) the Potency was “inactive”. With `CC1CCCCC1NC(=O)Cn1c(=O)cnc2ccccc21` (stereo not given) the Potency was “inactive”. In the case of `CC(=O)c1c(C)oc2ccc(NS(=O)(=O)c3ccccc3)cc12`, the Potency is reported as “inactive”. With `COc1cccc(N2CCN(CC(=O)Nc3ccnn3C3CCCC3)CC2)c1` the Potency was 10 µM (active). In the case of `Nc1ccc2nn(-c3ccc(Cl)cc3)nc2c1`, the Potency is reported as “inactive”. For `COC1=NC2=NCCN2C(OC)=N1`, the Potency was “inactive”. For `CN(C)c1nc(Nc2ccc(Cl)c(Cl)c2)nc(N(C)C)n1`, the Potency was “inactive”. With `Fc1ccc2cnc(-c3ccccc3)cc2c1` the Potency was “inactive”. In the case of `CC(=O)N1c2ccc(S(=O)(=O)N3CCC(C(=O)NC4CCCC(C)C4C)CC3)cc2CC1C` (stereo not given), the Potency is reported as “inactive”. For `Cc1ccc(NC(=O)CN(C)C(=O)Cn2nnc(-c3ccccc3)n2)cc1`, the Potency was “inactive”. For `Cc1nnc(NCCO)c2ccccc12`, the Potency was “inactive”. For `COc1ccc(CCNC(=O)CSc2nc3[nH]ncc3c(=O)n2-c2cccc(C(F)(F)F)c2)cc1OC`, the Potency was “inactive”. In the case of `O=C(NCCc1ccccc1)c1c[nH]c2ccc(F)cc2c1=O`, the Potency is reported as “inactive”. With `O=C(CSc1nc(=O)n2ccccc2n1)Nc1ccc2c(c1)OCCO2` the Potency was “inactive”. In the case of `Cc1cccn2c(=O)c3cc(C#N)c(=NC(=O)c4cccnc4)n(CC4CCCO4)c3nc12` (stereo not given), the Potency is reported as “inactive”. For `CCC1([N+](=O)[O-])COC(c2ccc(C)cc2)OC1` (stereo not given), the Potency was “inactive”. With `COc1ccc(C(=O)NCc2ccccc2C)cc1S(=O)(=O)NC1CCCC1` the Potency was “inactive”. For `Cc1cc(C)cc(NC(=O)CN2C(=O)c3ccccc3C2=O)c1`, the Potency was “inactive”. For `O=C(OCc1nnc(-c2ccccc2)o1)c1cc(=O)[nH]c2ccccc12`, the Potency was “inactive”. With `COc1ccccc1OCC(O)CN1CCOCC1` (stereo not given) the Potency was “inactive”. In the case of `COc1ccccc1CNC(=O)COC(=O)CNS(=O)(=O)c1ccc(NC(C)=O)cc1`, the Potency is reported as “inactive”. In the case of `O=C(Nc1cccc2c1CCCC2)c1ccc(F)cc1`, the Potency is reported as “inactive”. With `CCc1cc2c(NC3CCCC3)ncnc2s1` the Potency was 10 µM (active). With `CC(=O)N1CCCc2cc(S(=O)(=O)N3CCCC(C(=O)N4CCN(c5cccc(Cl)c5)CC4)C3)ccc21` (stereo not given) the Potency was 3.16 µM (active). For `C/C=C/c1ccc(OCCOc2ccc(C=O)cc2OC)c(OC)c1`, the Potency was “inactive”. With `CCCN(C(=O)COC(=O)CNS(=O)(=O)c1ccc(NC(C)=O)cc1)C1CCS(=O)(=O)C1` (stereo not given) the Potency was “inactive”. For `O=C(CCl)N(Cc1cccc([N+](=O)[O-])c1)c1cccc(Cl)c1`, the Potency was 3.98 µM (active). For `Cc1cnc(NC(=O)c2ccccn2)s1`, the Potency was 10 µM (active). For `COCCN(CCOC)S(=O)(=O)NC[C@H]1O[C@@H](n2cnc3c(N)ncnc32)[C@H](O)[C@@H]1O`, the Potency was “inactive”. With `CCCSc1nc(NCc2ccco2)c2c3c(sc2n1)COC(C)(CC)C3` (stereo not given) the Potency was “inactive”. With `CC(=O)c1c(C)oc2ccc(NS(=O)(=O)c3ccc(C(=O)O)cc3)cc12` the Potency was “inactive”. For `COc1cccc(/C=N/Nc2ccc(Cl)nn2)c1`, the Potency was “inactive”. In the case of `O=C(N/N=C/c1ccoc1)c1ccc(Cl)cc1Cl`, the Potency is reported as “inactive”. In the case of `CC(NC(=O)COC(=O)CCC(=O)c1ccc(Cl)cc1)c1ccccc1` (stereo not given), the Potency is reported as “inactive”. For `O=C1c2ccccc2C(=O)c2c1cccc2N1CCN(C/C=C/c2ccccc2)CC1`, the Potency was 11.2 µM (active). For `Cc1ccc(NC(=O)CCN2C(=O)c3ccccc3C2=O)cc1C`, the Potency was “inactive”. In the case of `COc1ccccc1-n1c(SCC(=O)O)nc2sc3c(c2c1=O)CCC3`, the Potency is reported as “inactive”. With `CCc1cc2c(N3CCN(c4nnc(CC)s4)CC3)ncnc2s1` the Potency was 7.08 µM (active). For `O=C1C(=O)N(c2ccccc2)C(c2ccccc2)C1c1ccccc1` (stereo not given), the Potency was “inactive”. In the case of `CC1CCN(C(=O)COC(=O)c2cc(S(=O)(=O)N3CCOCC3)ccc2Cl)CC1`, the Potency is reported as “inactive”. With `CCN(CC(=O)Nc1c(F)cccc1F)C(=O)CN1c2cccc3cccc(c23)S1(=O)=O` the Potency was “inactive”. For `Oc1ccc(-c2nnc(Nc3ccccc3)c3ccccc23)cc1`, the Potency was “inactive”. In the case of `O=C(Nc1c[nH]c(=O)[nH]c1=O)OCc1ccccc1`, the Potency is reported as “inactive”. With `CN1CCc2ccccc2C1Cc1ccccc1NC(=O)c1sc2ccccc2c1Cl` (stereo not given) the Potency was 14.1 µM (active). With `O=C(Nc1ccccc1C(=O)NCC1CCCO1)c1ccccc1F` (stereo not given) the Potency was “inactive”.
